In PubChem BioAssay AID651725 (National Center for Advancing Translational Sciences (NCATS), 2012):
The whole screen tested about 360,000 compounds, of which about 2,000 (0.56%) were called active. About 2% were inconclusive and are not listed. Rule as the data show it: active = activity change below about -65%; inconclusive = mostly about -30% to -63%; inactive = weaker than that. This excerpt belongs to a sample that is enriched for actives.

Target: Homeobox protein SIX1 (Homo sapiens) + Protein phosphatase EYA2 (Homo sapiens) (UniProt Q15475+O00167)
Sequence (O00167 whole entry, looked up): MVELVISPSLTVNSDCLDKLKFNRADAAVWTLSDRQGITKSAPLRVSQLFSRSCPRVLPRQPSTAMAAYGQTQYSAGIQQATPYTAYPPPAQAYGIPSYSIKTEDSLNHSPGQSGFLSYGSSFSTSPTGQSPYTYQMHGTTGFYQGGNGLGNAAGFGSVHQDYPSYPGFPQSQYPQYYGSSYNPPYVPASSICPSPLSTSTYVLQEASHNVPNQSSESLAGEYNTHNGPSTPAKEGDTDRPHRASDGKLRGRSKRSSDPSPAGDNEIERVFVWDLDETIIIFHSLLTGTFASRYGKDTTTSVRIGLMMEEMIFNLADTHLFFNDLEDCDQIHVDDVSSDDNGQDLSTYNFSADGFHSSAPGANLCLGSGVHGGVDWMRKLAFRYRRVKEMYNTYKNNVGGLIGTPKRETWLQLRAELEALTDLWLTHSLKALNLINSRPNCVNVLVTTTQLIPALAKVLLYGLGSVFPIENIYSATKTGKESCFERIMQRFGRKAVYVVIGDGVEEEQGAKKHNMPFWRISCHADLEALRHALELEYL
Sequence (Q15475 whole entry, looked up): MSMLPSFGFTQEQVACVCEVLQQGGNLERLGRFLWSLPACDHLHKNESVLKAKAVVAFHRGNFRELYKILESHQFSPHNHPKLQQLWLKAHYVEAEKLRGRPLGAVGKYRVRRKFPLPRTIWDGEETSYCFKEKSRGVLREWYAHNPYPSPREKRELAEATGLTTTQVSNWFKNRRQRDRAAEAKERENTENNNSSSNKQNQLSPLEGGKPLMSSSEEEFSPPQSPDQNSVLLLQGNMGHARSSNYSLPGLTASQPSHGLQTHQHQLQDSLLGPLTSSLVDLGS
Assay: qHTS Assay for Inhibitors of the Six1/Eya2 Interaction
Details: AlphaScreen GST-Six1/His-Eya2 binding, biochemical; active compounds read low
From the text: Its expression is low or undetectable in normal adult breast tissue but the gene is over-expressed in 50% of primary breast tumors and 90% of metastatic lesions. […] Similar to Six1, Eya2 is also not expressed in most normal adult tissues, but is reexpressed in cancers. The Six1-Eya interaction is essential for proliferation during embryonic development, and both Six1 and Eya2 have been independently implicated in the same types of cancer. Because Six1 and Eya2 are embryonic genes with little expression in adult tissues, inhibitors of their expression/activity are likely to have limited side effects. Our goal is to identify inhibitors of the Six1/Eya interaction for potential cancer therapy. To this end, we have developed a homogenous AlphaScreen assay targeting the Six1/Eya interaction. We performed a large scale HTS of the Molecular Libraries Small Molecule Repository (MLSMR) to identify inhibitors of the Six1/Eya interaction as potential anti-cancer therapeutics. Compounds identified can also be used as chemical probes to better understand the biological functions of Six1 and Eya. NIH Chemical Genomics Center [NCGC] NIH Molecular Libraries Probe Centers Network [MLPCN] MLPCN Grant: DA033147 Assay Submitter (PI): Rui Zhao, University of Colorado Denver
The first step of the 5 uL AlphaScreen assay is to dispense assay buffer (50 mM Tris, pH 8.0, 300 mM NaCl, 0.05% BSA, 0.02% Tween 20, 1 mM TCEP) into a Greiner 1536 white solid bottom microtiter plate (789175-F). Five microliters is added to Column 1, 4 uL is added to Column 2 and 3 uL is added to Columns 3 through 48. A 5X protein solution (250 nM GST-Six1 protein + 500 nM His-tagged Eya2 protein) is mixed and 1 uL is dispensed to Columns 3-48. Using a 1536 pintool, 23 nL of compound is transferred to the assay plate. A solution of 5X AlphaScreen beads is mixed (50 ug/mL Glutathione linked donor beads + Nickel chelated acceptor beads) and 1 uL is dispensed to Columns 2-48. The assay plate is incubated for one hour, with a lid, at 37 deg C in the dark. The plate is read using a Perkin Elmer Envision using an AlphaScreen protocol.
% is scaled to controls: 0 for no effect and ±100 for the full control effect.

| SMILES | activity change |
| --- | --- |
| O=c1[nH]c(=O)n(Cc2ccccc2)c(O)c1/C=N/Nc1c(F)c(F)c(F)c(F)c1F | 1% (inactive) |
| O=c1[nH]c(=S)n(C2CC2)c(O)c1/C=N/N1CCOCC1 | -0.819% (inactive) |
| CCCCC(=O)N/N=C/c1c(O)n(-c2ccccc2)c(=O)[nH]c1=O | -83.5% (active) |
| CC(C)c1ccc(-n2c(O)c(/C=N/N3CCOCC3)c(=O)[nH]c2=S)cc1 | 5.13% (inactive) |
| CCCCC(=O)N/N=C/c1c(O)n(CCC2=CCCCC2)c(=O)[nH]c1=O | -75.4% (active) |
| O=C(N/N=C/c1c(O)n(C2CC2)c(=S)[nH]c1=O)c1ccccc1Cl | -80.8% (active) |
| O=c1[nH]c2ccccc2n1C1CCN(C(c2ccccc2)c2nnnn2Cc2ccccc2)CC1 (stereo not given) | -20.3% (inactive) |
| CCC(C)n1c(O)c(/C=N/Nc2nc3c(c(=O)n(C)c(=O)n3C)n2C)c(=O)[nH]c1=S (stereo not given) | -86.1% (active) |
| COc1ccccc1-n1c(O)c(C=NC2CC2)c(=O)[nH]c1=O | 0.906% (inactive) |
| CCOC(=O)[C@]12Cc3ccccc3[C@H]1N(C1CCCCC1)C(=O)c1cc(OC)ccc12 | -3.21% (inactive) |
| O=C(N/N=C/c1c(O)n(C2CC2)c(=S)[nH]c1=O)c1ccccc1 | -88.6% (active) |
| CCC(=O)CC(c1ccc([N+](=O)[O-])cc1)c1c(O)c2ccccc2oc1=O (stereo not given) | 0.567% (inactive) |
| CC[C@H]1CC2CN3CCc4c([nH]c5ccccc45)C(C(=O)OC)(C2)C13 (stereo not given in full) | -23.8% (inactive) |
| CC1(C)Cc2c(C#N)c(N3CCNCC3)nc(-c3ccco3)c2CS1 | -3.88% (inactive) |
| Cc1cccc(-n2c(O)c(/C=N/N3CCOCC3)c(=O)[nH]c2=S)c1 | -2.01% (inactive) |
| COc1ccc(-n2nnnc2C(c2cccc3ccccc23)N2CCC(n3c(=O)[nH]c4ccccc43)CC2)cc1 (stereo not given) | -11.3% (inactive) |
| C[C@]12CCC3C(CC[C@H]4[C@H](O)[C@H](O)CC[C@]34C)C1CC[C@@H]2O (stereo not given in full) | 0% (inactive) |
| O=C(NCC(c1cccnc1)N1CCN(c2ccccc2)CC1)Oc1ccccc1 (stereo not given) | -4.91% (inactive) |
| COC(=O)C[C@H]1CC[C@H]2NC[C@@H](O)COC[C@@H]2O1 | 4.76% (inactive) |
| CCOC(=O)[C@]12Cc3cc(OC)ccc3[C@H]1N(C(C)C)C(=O)c1ccccc12 | -2.51% (inactive) |
| O=C1NCN(c2ccccc2)C12CCN(C(c1cccs1)c1nnnn1C1CCCCC1)CC2 (stereo not given) | -13.5% (inactive) |
| CC/C(=N\NC(=O)c1ccccc1O)c1c(O)n(Cc2ccccc2)c(=O)[nH]c1=O | -9.73% (inactive) |
| O=C(N/N=C/c1c(O)n(Cc2ccccc2)c(=O)[nH]c1=O)c1ccccc1 | -70.8% (active) |
| CCc1nnc(NS(=O)(=O)c2ccc(N=Cc3c(O)n(-c4ccccc4)c(=O)[nH]c3=O)cc2)s1 | 1.54% (inactive) |
| COP(=O)(NS(=O)(=O)c1ccccc1)OC | 12.4% (inactive) |
| CCCCC(=O)N/N=C/c1c(O)n(CC)c(=S)n(CC)c1=O | -9.7% (inactive) |
| O=c1[nH]c(=O)n(CCc2ccc(F)cc2)c(O)c1/C=N/N1CCCCC1 | 5.39% (inactive) |
| CC(C)c1ccc(OCC(=O)N2CCN(C)CC2)c(Br)c1 | -2.15% (inactive) |
| CC12CN3CC(C)(CN(C1)C3c1cccs1)C2 (stereo not given) | -7.54% (inactive) |
| COc1ccc(CCn2c(O)c(C=NC3CC3)c(=O)[nH]c2=O)cc1OC | -3.07% (inactive) |
